# Pf Dd2 growth: Plasmodium falciparum Dd2 growth inhibition | P. falciparum Dd2 growth, SYBR Green, 72 h | Potency, µM (titrated, usually from 28.9 µM), without a hit: at the highest dose activity, negative = inhibition, usual class: inhibitors | actives 4.3% (n = 120,000) | AID 1347417; active = well fitted inhibition curve with a large enough effect;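 note: plate controls were DMSO vehicle for no effect and reference drug for full effect; nearly all actives have a fitted effect of over 65% in size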
#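 Infected erythrocytes (Dd2, 0.3% parasitemia, 2.5% hematocrit final) are added to compound in RPMI-1640/Albumax II medium, grown 72 h at 37C in low oxygen, then lysed with saponin/Triton-X containing SYBR Green and read by fluorescence.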
# * = called active by the depositor; i = inactive; [ ] = remark or other dose. This excerpt belongs to a sample that is enriched for hits. Potency is the fitted concentration of half-maximal effect.
SMILES,Pf Dd2 growth
COc1ccc(Cn2ccc3nc(C)c(C(=O)N4CCN(c5ccccc5)CC4)cc3c2=O)cc1,14%
CC(C)CCN(C1CCOCC1)C1CCN(Cc2ccc[nH]2)CC1,3.2µM*
COCCCNC(=O)C1c2ccccc2C(=O)N(CC(C)C)C12CCCCC2 (centres undefined),-8%
COc1cc(CNC(=O)CN2CCCc3nc(C4CC4)ncc3C2=O)cc(OC)c1,22%
Cc1ccc(C2Cn3cnc(C(=O)N4CCC(C(=O)NCc5cc(F)ccc5F)CC4)c3CO2)cc1 (centres undefined),8%
CCOC(=O)c1c(C)oc2nc(C)nc(Nc3cc(C)ccc3OC)c12,-9%
CCC(=O)Nc1ccc(-c2c(-c3cc(OC)cc(OC)c3)nn(-c3ccc(C)cc3)c2OC(C)=O)cc1,-15%
CCn1cc(S(=O)(=O)c2cccc(C)c2)c(=O)c2cc(F)c(N3CCCC(C)C3)cc21 (centres undefined),77%
Nc1n[nH]c(C(=O)N2C[C@@H](C(=O)O)[C@H](C3CC3)C2)c1Cl,1%
COc1ccc(C(=O)N2CCCC(C(=O)NCc3ccccc3)CCNC(=O)CC2)cc1F (centres undefined),i
COc1cccc(C(=O)NC[C@@H]2CC[C@H]3C[C@@H]2C3(C)C)c1,11µM*
COc1ccc(-c2cc(N3CCN(C(=O)c4ccccc4C)CC3)n[nH]2)cc1,-3%
O=C1CCCN1CCCN1C(=O)[C@H]2CN(Cc3ccc(F)c(Cl)c3)C[C@H]2C1=O,16%
COCCCN1C(=O)c2[nH]nc(-c3cc(C)ccc3O)c2C1c1ccc(F)cc1 (centres undefined),-29%
Cc1cc(C)nc(SCc2ccc(-c3nc(C4CCOC4)no3)o2)n1 (centres undefined),-22%
CCNC(=O)CC1=C2CCCCC2N(C)C1=O (centres undefined),-17%
Clc1ccc(-c2cnc3n2C[C@H](CNCc2cccnc2)OC3)cc1,-11%[44.1 µM]
COc1ccccc1CN1CC[C@H](c2nnc(Cc3c[nH]c4ccccc34)o2)C1,i
COCCNC(=O)[C@@H]1C[C@@H](O)CN1C1CCN(C(=O)CN2CCCCCC2)CC1,-8%
CC(C)(C)CNC1(Cc2cc(CCO)on2)COC1,-3%[44.1 µM]
COc1cccc(N2C(=O)NC(=NC3CCCCC3)C23CCCN(Cc2ccsc2)C3)c1 (centres undefined),11µM*
CCOc1ccc(NC(=O)C2CCN(C(=O)N3CC(C)Oc4ccc(Cl)cc43)CC2)cc1 (centres undefined),13µM*
O=C(NC(=O)c1ccc(F)cc1)Nc1ccc(-c2cc(C(F)(F)F)nn2-c2ccccc2)cc1,27%
Cc1ccsc1C(=O)N1CCC2(CC1)N(c1ccccc1)C(=O)CS2(=O)=O,-24%
COC(=O)c1ccc2nc(CO[C@H]3CN(C4CCC4)C[C@H]3F)[nH]c2c1,-11%[44.1 µM]
SMILES,Pf Dd2 growth
Cc1ccc(NC(=O)c2cnn3c2NC(c2ccccc2)=CC3c2ccccc2)cc1 (centres undefined),i
O=C1NC2(CCCN(C(=O)c3cccnc3)C2)COc2ccccc21 (centres undefined),i
COc1ccc(C(=O)Nc2ccc(-c3nnc4n3CCCCC4)cc2)cc1OC,-14%
COC[C@@H]1[C@H](C(=O)Nc2ccc(N3CCOCC3)cc2)CCC(=O)N1C,i
CCN(CCO)C(=O)CC1C(=O)NCCN1Cc1cccnc1 (centres undefined),-1%
COc1ccc(NC(=O)c2ccc3c(=O)n4nc(Nc5ccccc5C)sc4nc3c2)cc1Cl,-4%
COc1cccc(CN2CCCC(COc3ccccc3C(=O)NC3CC3)C2)n1 (centres undefined),-9%
Cc1ccc(CN2CCc3c(cc(C(=O)O)n3C)C2)cc1,i
COc1ccc(C2Cn3cnc(C(=O)N4CCC(C(=O)Nc5ccccc5OC)CC4)c3CO2)cc1 (centres undefined),10µM*
COc1cccc(NC(=O)c2cnn(-c3ccccc3)c2-n2cccc2)c1,-27%
CSc1ccc(-c2ccc3c(c2)C(=O)N2CCN(C(=O)CCC(=O)O)C[C@@H]2C(=O)N3)cc1,7%
CC(=O)N1C[C@@H](CO)[C@H](NC(=O)c2ccccc2)C1,-4%
Cc1cc(NC(=O)CN2C(=O)NC(c3ccc(Cl)cc3)C3=C2COC3=O)no1 (centres undefined),i
CCC1CN(C(=O)N2CCC(C(=O)NCCC3=CCCCC3)CC2)c2cc(C)ccc2O1 (centres undefined),13µM*
CC(C)CNC(=O)C1CCN(C(=O)N2CC3CC(C2)[C@H]2CCCC(=O)N2C3)CC1 (some centres undefined),-25%
O=C1NC2(CCN(Cc3ccc(OC(F)(F)F)cc3)C2)COc2ccccc21 (centres undefined),9%
Cc1oc2c(c1C(=O)N(C)CCc1ccccn1)CN(Cc1cccc(F)c1)CC2,-26%
O=C(c1ccco1)N1CCC2(CC1)CC(N(Cc1ccc(F)cc1)C1CC1)CCO2 (centres undefined),2.8µM*
COCCNC(=O)Cn1cccc1-c1nc(-c2ccc(OC)c(F)c2)no1,-3%
CCCOCc1cc(CN2CCN(c3cccc(Cl)c3)CC2)c(O)c2ncccc12,3.2µM*
O=C(Cc1c[nH]c2ncc(-c3ccc(Oc4ccccc4)cc3)cc12)NCc1cccnc1,8.9µM*
Cc1ccc(-c2noc([C@@H]3Cc4nc[nH]c4CN3Cc3ccccc3)n2)cc1,10µM*
O=C(Cn1cccc1-c1nc(-c2ccc3c(c2)OCO3)no1)Nc1ccccc1,2.8µM*
CC(=O)c1ccccc1OCC(O)Cn1c(CO)nc2ccccc21 (centres undefined),i
CCc1ccc(-n2c(=O)c3c4c(sc3n(CC(=O)c3ccc(Cl)cc3)c2=O)CCC4)cc1,-19%
SMILES,Pf Dd2 growth
O=C(C1CCCC1)N1C[C@@H](COc2ccncc2)[C@H](c2ccccn2)C1,0%
COc1cccc(C(=O)Nc2cc(-c3ccccc3)no2)c1,-1%
O=C(Cc1ccc(Cl)cc1)N1CCC2(CC1)CN(C1CCC1)CC2CO (centres undefined),8.9µM*
CCOc1ccc(NC(=O)CSc2cn(CCNC(=O)c3ccccc3F)c3ccccc23)cc1,-18%
CCc1ccc(S(=O)(=O)c2nnn3c2nc(NCc2ccc(F)cc2)c2ccccc23)cc1,-24%
COc1ccc(C(=O)N2CCC3(CC2)CNC(=O)c2ccccc2O3)cc1,-16%
CN(C)c1ccc(-c2nnnn2[C@H]2CO[C@H]3[C@@H]2OC[C@@H]3NC(=O)NCc2ccccc2)cc1,-7%
O=C1COCC2(CN(CCCc3ccccc3)C2)CN1Cc1ccccc1,-39%[44.1 µM]
O=C(CCC1CCN(S(=O)(=O)c2cccc(F)c2)CC1)NCCCN1CCCC1=O,-17%
COc1ccc(CCN2CCC(CN(C)C(=O)C3CCCCO3)CC2)cc1 (centres undefined),-11%
Cc1cc(-c2ccc(C)c(S(=O)(=O)NCc3cccc(Br)c3)c2)on1,20%
O=C(c1n[nH]c2ccccc12)N1CCC(N2C(=O)C(OCC3CC3)C23CCCCC3)CC1 (centres undefined),4.5µM*
CC(C)(C)OC(=O)N1CCC(c2c(C(=O)NCc3ccco3)cnn2-c2ccc(F)cc2)CC1,7.9µM*
Cc1cccc(NC(=O)N2CCCC(Cn3cnc4cccnc43)C2)c1C (centres undefined),i
O=C1[C@@H]2C[C@@H](O)CN2C2(CN(Cc3cccc(OC(F)(F)F)c3)C2)C(=O)N1Cc1ccccc1F,i
CCN1c2cc(C(=O)N3CCN(c4ccc(F)cc4)CC3)ccc2C(=O)N2CCCCC21 (centres undefined),-11%
Cc1noc(-c2ccc3c(c2)OCO3)c1C(=O)N1CCC(Cc2ccccc2)CC1,i
COc1ccc(-c2cc(C[C@H]3CNCC[C@H]3CC(=O)N3CCN(c4ccccc4)CC3)no2)cc1,-7%
